The values that follow come from ChEMBL document CHEMBL3988442, “University of Dundee, Small-Polar-MMV Screening Library” (2021).

Hit rate of the full screen: of about 48,000 compounds, about 13,000 (27%) showed an effect of 50% or more. Some of the results follow.

In this assay the test system is Wolbachia pipientis. Nature of the assay: Anti-Wolbachia Cell-Based Screen. The assay is classed as functional. More on the design: scale not given: in the data most compounds retested in dose-response had high values. Particulars: 5 µM.
As to `Cc1n[nH]c(C2CN(CCCOc3ccc(F)cc3)CCO2)n1` (stereo not given), the “Percent Effect” value was determined as -9.596%.

As for `CN1[C@@H](C(=O)NCC2CC2)C[C@@H]2CN(Cc3ccsc3)C[C@@H]21.O=C(O)C(F)(F)F.O=C(O)C(F)(F)F`, the “Percent Effect” value came to 95.65%.

Turning to `Cc1cnc(C(=O)NCc2ccc3c(c2)CCCN3C)cn1`, the “Percent Effect” value was 101.2%.

Consider `N#Cc1ccccc1C(=O)N1C[C@@H](CN2CCCCCC2)[C@@H](CO)C1`, for which the “Percent Effect” value is -2.218%.

As for `Fc1ccc(CN2CCO[C@H]3[C@H](OCC4CC4)CC[C@@H]32)cc1.O=C(O)C(F)(F)F`, the “Percent Effect” value was 2.778%.

Turning to `CCc1cnc(C)nc1N1CCS(=O)(=O)CC1`, the “Percent Effect” value came out at 16.32%.

Regarding `Cn1cnc(NC(=O)C2CC(=O)N(c3cccc(F)c3)C2)n1` (stereo not given), the “Percent Effect” value came to 77.24%.

Regarding `CC(O)CN1CCN(C(=O)c2ccc(N(C)C)nc2)CC1` (stereo not given), the “Percent Effect” value is reported as 3.143%.

As for `CSCCC(C)NC(=O)N1CCSC(C)(C)C1` (stereo not given), the “Percent Effect” value is given as 17.63%.

Take `CCN(CCn1cccn1)Cc1nc(-c2cccs2)oc1C`: the “Percent Effect” value is 6.026%.

Regarding `Cc1ccnc(CC(C)N(C)c2cc(CCN)nc(C)n2)c1` (stereo not given), the “Percent Effect” value was determined as -16.25%.

For `O=C(NCC1CC1)C1CCC2(CCN(C(=O)c3cccnc3)CC2)O1.O=C(O)C(F)(F)F` (stereo not given), the “Percent Effect” value is 93.2%.

As to `CNc1cc2c(nn1)CCN(C(=O)c1cc(C)no1)C2`, the “Percent Effect” value is given as 125.3%.

As for `CC(C)(C)OC(=O)N1CCC(C(=O)NC2CCS(=O)(=O)C2)CC1` (stereo not given), the “Percent Effect” value is 6.733%.

Take `N#CCCN(C(=O)CCc1cccnc1)c1ccc2c(c1)OCCO2`: the “Percent Effect” value is given as 88.06%.

As to `Cc1cc(CNc2cc(Cl)ccc2Cl)no1`, the “Percent Effect” value is recorded as -3.438%.

For `COCC(=O)N1CC[C@@H](OCC2CC2)[C@@H]1Cc1cccnc1.O=C(O)C(F)(F)F`, the “Percent Effect” value was 1.513%.

Regarding `Cc1ccc(-c2nn3c(nc2=O)-c2ccccc2NC3C(=O)O)cc1C` (stereo not given), the “Percent Effect” value is reported as -8.788%.

Take `COc1ccc(Cl)cc1CC(=O)NS(=O)(=O)c1ccc(C(N)=O)cc1`: the “Percent Effect” value was found to be 102.7%.

As to `Cc1cc(-c2nn(C)c(Cl)c2CN2CC[C@@](O)(C3CCC3)[C@H](C)C2)no1`, the “Percent Effect” value turned out to be 9.361%.

As for `Cc1cnn(C2CCCN(C(=O)c3ccc(NC4CC4)nc3)C2)c1` (stereo not given), the “Percent Effect” value amounted to 77.38%.

`CCOC(=O)CNC(=O)N1CCCC(CNC(=O)c2ccco2)C1` (stereo not given): the “Percent Effect” value is recorded as -9.65%.

As to `Cc1cc(CC(C)Nc2nc(C3CCCC3)nc3c2cnn3C)[nH]n1` (stereo not given), the “Percent Effect” value was 4.574%.

As to `CC(NC(=O)N1CCC(n2cncn2)CC1)c1ccc(F)cc1F` (stereo not given), the “Percent Effect” value is given as -3.93%.

Turning to `COCCC(=O)NCc1cccnc1-n1cnc2ccccc21`, the “Percent Effect” value is listed as -10.59%.

For `O=C(c1cnc(-c2ccco2)s1)N1CCCC1Cn1cccn1` (stereo not given), the “Percent Effect” value amounted to -5.367%.

For `Cc1ccc(-c2nc(CC(=O)NCC3CCCN(C(C)C)C3)cs2)o1` (stereo not given), the “Percent Effect” value is recorded as 19.88%.

`Cc1csc(N2CCCN(Cc3noc(C)n3)CC2)n1`: the “Percent Effect” value is 0.2085%.

For `COc1cc(C(=O)N(C)C(C)Cc2cc(C)ccn2)ccn1` (stereo not given), the “Percent Effect” value is given as -2.709%.

As to `CC(=O)N1CCCN(C(=O)NC(C)c2ccc(C)o2)CC1` (stereo not given), the “Percent Effect” value turned out to be -7.479%.

Turning to `CCOCC(=O)NCC1(NC(C)c2ccccc2)CCOCC1` (stereo not given), the “Percent Effect” value turned out to be -5.882%.

As for `COc1ccc(C(=O)NS(=O)(=O)c2ccc(C#N)cc2C(F)(F)F)cc1`, the “Percent Effect” value was -4.886%.

For the molecule `CCOC(=O)C1(Cc2ccccc2-c2ccccc2OC)CCNCC1.Cl`, the “Percent Effect” value stood at 172.1%.

Take `CC(C)N1CCC2(CCCN(C(=O)c3cncn3C)C2)CC1.O=C(O)C(F)(F)F`: the “Percent Effect” value is 0.429%.

As to `CC(C)c1n[nH]c(C2CN(C(=O)c3ccnc(C4CC4)n3)CCO2)n1` (stereo not given), the “Percent Effect” value is recorded as 106.2%.
